Data: PubChem BioAssay AID485341 (National Center for Advancing Translational Sciences (NCATS), 2010)
Out of some 330,000 compounds screened, about 1,700 (0.52%) were called active. The full list was thinned out, with actives kept by preference. Values without a mark were called inactive. Calls follow the shape of the dose curve; as a rule, active = well fitted inhibition curve with a large enough effect; inconclusive = small, poorly fitted or top-dose-only effect; inactive = no such curve, though single readings can be large or run the other way.

The compounds below were run against Beta-lactamase (Escherichia coli (strain K12)) (UniProt P00811) (assay: qHTS Inhibitors of AmpC Beta-Lactamase (assay without detergent)). Conditions: AmpC nitrocefin hydrolysis, absorbance 480 nm, 0.0001% Triton; series mostly up to 57.1 µM; activity change, negative = inhibition: at the top concentration.
How it was run: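 AmpC (5.3 nM in the dispensed reagent) in 20 mM phosphate pH 7.0 with 0.01% (detergent screen) or 0.0001% Triton X-100 was preincubated with compounds for 15 min at room temperature. Nitrocefin was then added from an 800 uM solution, and hydrolysis was followed at 480 nm.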
Also: nearly all actives have a fitted effect of over 20% in size.
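For activity change, negative = inhibition in this document: plate controls were no compound for no effect and no enzyme for full effect.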
Potency is read from the fitted curve at half-maximal effect.

Beta-lactamase (Escherichia coli (strain K12)), sequence (P00811 whole entry, looked up): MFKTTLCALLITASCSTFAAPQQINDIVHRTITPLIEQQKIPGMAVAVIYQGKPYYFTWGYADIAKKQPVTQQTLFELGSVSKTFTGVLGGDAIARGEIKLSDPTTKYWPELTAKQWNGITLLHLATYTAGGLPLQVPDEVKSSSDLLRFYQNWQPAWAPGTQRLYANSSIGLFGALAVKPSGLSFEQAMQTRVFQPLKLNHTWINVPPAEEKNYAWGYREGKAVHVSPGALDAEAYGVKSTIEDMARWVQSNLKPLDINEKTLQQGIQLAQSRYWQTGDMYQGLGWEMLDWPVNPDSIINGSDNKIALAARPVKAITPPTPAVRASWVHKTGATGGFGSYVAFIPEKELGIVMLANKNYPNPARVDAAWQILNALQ

| SMILES | activity change, negative = inhibition [%] | Potency |
| --- | --- | --- |
| CN1C(=O)C(CC(N)=O)N(NC(=O)c2ccc(Cl)cc2)C1=S (configuration not stated) | -8.33 | – |
| COc1ccc(CC2c3cc(OC)c(OC)cc3CC[N+]2(C)CCC(=O)OCCCCCOC(=O)CC[N+]2(C)CCc3cc(OC)c(OC)cc3C2Cc2ccc(OC)c(OC)c2)cc1OC (configuration not stated) | 145 | – |
| S=C(NCCC1=CCCCC1)Nc1ccccc1 | -29.9 | – |
| CC(NC(=O)COC(=O)c1cc(=O)[nH]c2ccccc12)c1ccccc1 (configuration not stated) | -10.1 | – |
| CC(C)(C)OC(=O)C1=C(CO)CS[C@@H]2[C@H](NC(=O)Cc3ccccc3)C(=O)N12 | -11.7 | – |
| Cc1ccc(-c2csc3nnc(SCC(=O)NCc4ccco4)n23)cc1 | – | 0.316 µM (active) |
| O=c1oc2ccccc2c(CNc2ccccc2)c1[N+](=O)[O-] | -36.5 | – |
| CC(C)CCn1c(CN(C)Cc2ccccc2)nc2c1c(=O)n(C)c(=O)n2C | 87 | – |
| Nc1cc(C(F)(F)F)ccc1N1CCOCC1 | -6.49 | – |
| CCCCCn1c(SCCC(C)C)nc2c1c(=O)[nH]c(=O)n2C | -18.6 | – |
| Clc1ccc(Cl)c(Oc2ccc(Oc3nc(Cl)ccc3Cl)cc2)n1 | -11 | – |
| Nc1c(N(CCCO)C(=O)C2CCCC2)c(=O)[nH]c(=O)n1Cc1ccccc1 | -5.31 | – |
| Cn1c2c(c(=O)n(C)c1=O)CN(Cc1ccco1)CN2 | -21.2 | – |
| CC1(c2ccccc2Cl)NC(=O)N(CC(=O)NC(=O)NCc2ccco2)C1=O (configuration not stated) | -8.19 | – |
| Cc1ccccc1-c1nc(CS(=O)(=O)CC(=O)NC(C)c2ccccc2)c(C)o1 (configuration not stated) | 17.9 | – |
| O=S(=O)(c1cccc2nonc12)N1CCN(c2cccc(Cl)c2)CC1 | -29.9 | – |
| CCCC(CNC(=O)COC(=O)C1=NNC(=O)CC1)c1ccc(Cl)cc1Cl (configuration not stated) | – | inactive |
| COC(=O)c1c(NC(=O)c2ccc(S(=O)(=O)N3CCOCC3)cc2)sc2c1CCN(C(C)C)C2 | 150 | – |
| Nn1c(Cc2cccc3ccccc23)nnc1SCC(=O)N1CC(=O)Nc2ccccc21 | 13.7 | – |
| Cc1ccc(CCC(=O)Nc2ncc(Cc3cc(Cl)ccc3Cl)s2)o1 | – | 20 µM (active) |
| O=C(NCc1ccc(Cl)cc1)C(=O)NCC1CCCN1S(=O)(=O)c1cccs1 (configuration not stated) | – | 35.5 µM (active) |

| SMILES | activity change, negative = inhibition [%] | Potency |
| --- | --- | --- |
| O=C(Nc1ccc(S(=O)(=O)N2CCc3ccccc3C2)cc1)c1ccccc1 | -26.2 | – |
| CN(C)CCN(Cc1ccccc1)S(=O)(=O)c1csc(C(N)=O)c1 | -8.05 | – |
| Cc1cc2ccccc2n1CCC(=O)O | 4.27 | – |
| O=C(N[C@@H](Cc1ccccc1)C(=O)OCc1ccccc1)c1nc[nH]c1C(=O)N[C@@H](Cc1ccccc1)C(=O)OCc1ccccc1 | -12.3 | – |
| Nc1cc(N)nc(SCC(=O)Nc2cccc(S(=O)(=O)N3CCCCC3)c2)n1 | – | 25.1 µM (active) |
| CC1CCCN(Cc2nc3c(c(=O)n(C)c(=O)n3C)n2CC(=O)c2ccccc2)C1 (configuration not stated) | 123 | – |
| O=C(CN1C(=O)/C(=C/c2ccccc2F)Sc2ccccc21)NCc1cccnc1 | 131 | – |
| O=C(CNC1CCCCC1)NCC1(c2ccccc2)CCCC1 | -22.1 | – |
| O=C(Cn1nc(Cc2cccnc2)c2ccccc2c1=O)NCC1CCCO1 (configuration not stated) | – | 0.501 µM (active) |
| Cc1ccc(NC(=O)CC2S/C(=N/N=C3\CCCc4ccccc43)NC2=O)cc1 (configuration not stated) | – | 3.16 µM (active) |
| O=C(NC1CCCCC1)c1cc(C2CC2)on1 | -16.9 | – |
| CCOC(=O)c1c(CNCc2ccccc2F)c2sc(C)cc2n1C | -10.1 | – |
| Clc1cccc(CN2COc3c(cc(Cl)c4cccnc34)C2)c1 | – | 35.5 µM (active) |
| Cc1nn(C)c(Cl)c1CN1CCC(Oc2ccc(C(=O)N3CCCC3)cc2)CC1 | 35.1 | – |
| O=S(=O)(c1ccc(Cl)s1)N1CCC2(CC1)OCCO2 | 2.59 | – |
| Cc1cccc(N2C(=O)SC(SC(=Nc3ccccc3)Nc3ccccc3)C2=O)c1 (configuration not stated) | -30.1 | – |
| COc1ccccc1C1SCCN1C(=O)c1ccc([N+](=O)[O-])cc1 (configuration not stated) | -44.7 | – |
| Cc1nnc(SCC2=C(C(=O)O)N3C(=O)C(NC(=O)Cn4nc(C)c(Cl)c4C)C3SC2)s1 (configuration not stated) | 1.18 | – |
| C=CC1=C(C(=O)O)N2C(=O)[C@@H](NC(=O)/C(=N\OCC(=O)O)c3csc(N)n3)[C@H]2SC1 | – | 2 µM (active) |
| CC(C)N(C(=O)CSc1nnc(NC2CC2)s1)c1ccccc1 | -17.1 | – |
| N#CCC(=O)N/N=C/c1cn(Cc2ccc3ccccc3c2)c2ccccc12 | -51.5 | – |

| SMILES | activity change, negative = inhibition [%] | Potency |
| --- | --- | --- |
| Cc1ccc2c(c1)c1ncnc(N3CCc4ccccc4C3)c1n2C | 1.78 | – |
| CCOc1ccc(-n2cnc3c(=O)[nH]c(N)nc32)cc1 | -18.8 | – |
| COc1ccccc1C(=O)Nc1ccc(OCc2nnc3c4ccccc4c(C)nn23)cc1 | 208 | – |
| CCOP(=O)(OCC)C(Nc1ccc([N+](=O)[O-])cc1)c1ccc(Cl)cc1 (configuration not stated) | 83.3 | – |
| COc1ccc(C(=O)CC(=O)C(=O)Nc2cc([N+](=O)[O-])ccc2OC)cc1 | -18.2 | – |
| C/C(=N\Nc1ncc(Cl)cc1Cl)c1ccc(S(=O)(=O)NCc2ccco2)cc1 | – | 31.6 µM (active) |
| CN(C)/C=N/c1cc(=O)n(C)c(=O)n1CC1CC1 | -10 | – |
| Cc1ccc(C(=O)N/C(=C\c2ccco2)C(=O)NC2CCS(=O)(=O)C2)cc1 (configuration not stated) | -10.6 | – |
| Cc1ccc(NC(=O)CCNC(=O)c2ccc([N+](=O)[O-])cc2)cc1S(=O)(=O)N1CCOCC1 | -16.7 | – |
| O=C(NC1CCN(C(=S)NCc2ccco2)CC1)c1ccc(F)cc1 | -3.96 | – |
| O=C(CN1C(=O)NC2(CCCCC2)C1=O)NCCC1=CCCCC1 | -12.1 | – |
| COc1cc2c(-c3ccc4c(c3)OCO4)c(-c3ccsc3)oc(=O)c2cc1OC | -30.6 | – |
| O=C(COC(=O)c1ccc(Oc2ccccc2)cc1)Nc1nnc(-c2ccccc2)o1 | – | 12.6 µM (active) |
| CC(OC(=O)CCCOc1ccccc1)C(=O)Nc1ccc(Cl)cn1 (configuration not stated) | -29.5 | – |
| CC(=O)N1C(=O)/C(=C2\SC(=S)N(NC(=O)c3ccc(O)cc3)C2=O)c2ccccc21 | – | 20 µM (active) |
| COC(=O)CSc1snnc1-c1ccc(Cl)c(Cl)c1 | -0.324 | – |
| CCC[C@H]1CCCC/C=C\CCCC(=O)OCCN1C(=O)OC(C)(C)C | 78.3 | – |
| COc1cccc(OC)c1C(=O)Nc1c(C(=O)N2CCN(c3ccccn3)CC2)oc2ccccc12 | 100 | – |
| O=C(CSc1ccccc1)Nc1cccc(S(=O)(=O)N2CCCCC2)c1 | -26.9 | – |
| Cc1ccc(N2C(=O)C(CC(=O)Nc3cccc(F)c3)N(CCc3ccncc3)C2=O)cc1 (configuration not stated) | 52.9 | – |
